# From ChEMBL document CHEMBL3433997, “St. Jude Leishmania screening dataset” (2016)
# Legend:
# Assay type in all cases: functional
# [1] = target: Solute carrier family 2, facilitated glucose transporter member 1 (Homo sapiens) (UniProt P11166); experiment: ST_JUDE_LEISH: Cytotoxicity at 2uM final concentration against transgenic Leishmania Mexicana promastigotes LmGLUT1 that are glucose transport deficient and complemented with the human glucose transporter GLUT1. Activity is measured by DNA content using SYBR green in vitro
# Sequence of Solute carrier family 2, facilitated glucose transporter member 1 (Homo sapiens) (P11166 whole entry): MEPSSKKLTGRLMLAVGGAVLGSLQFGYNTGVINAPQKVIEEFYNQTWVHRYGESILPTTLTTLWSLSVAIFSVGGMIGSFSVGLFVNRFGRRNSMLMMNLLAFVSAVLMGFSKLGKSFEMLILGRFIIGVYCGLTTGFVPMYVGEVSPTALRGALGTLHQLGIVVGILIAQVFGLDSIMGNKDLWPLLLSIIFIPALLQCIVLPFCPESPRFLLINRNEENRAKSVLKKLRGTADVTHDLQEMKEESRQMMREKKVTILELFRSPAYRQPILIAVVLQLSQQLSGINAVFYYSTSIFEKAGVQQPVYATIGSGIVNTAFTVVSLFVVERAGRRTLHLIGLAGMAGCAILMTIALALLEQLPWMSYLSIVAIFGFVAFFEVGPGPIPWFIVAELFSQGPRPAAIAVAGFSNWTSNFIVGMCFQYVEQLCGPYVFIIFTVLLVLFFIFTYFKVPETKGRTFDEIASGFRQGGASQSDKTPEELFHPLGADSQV
# [2] = target: Hexose transporter 1 (Plasmodium falciparum) (UniProt O97467); experiment: ST_JUDE_LEISH: Cytotoxicity at 2uM final concentration against transgenic Leishmania Mexicana promastigotes LmPfHT that are glucose transport deficient and complemented with the Plasmodium falciparum hexose transporter. Activity is measured by DNA content using SYBR green in vitro
# [3] = target: Glucose transporter (Leishmania mexicana) (UniProt O61059); experiment: ST_JUDE_LEISH: Cytotoxicity at 2uM final concentration against transgenic Leishmania Mexicana promastigotes LmGT2 that are glucose transport deficient and complemented with the L. Mexicana glucose transporter 2. Activity is measured by DNA content using SYBR green in vitro
SMILES,inhibition [1],inhibition [2],inhibition [3]
CS(=O)(=O)NCCCNCc1cccc(-c2cccc(-c3nc4cc(C(F)(F)F)ccc4[nH]3)c2)c1,-0.01%,-4.31%,-1.5%
C[C@H]1CN(Cc2cccc(-c3cc(CNC(=O)c4cccc(CN5CCN(C/C=C/c6ccccc6)CC5)c4)ccc3F)c2)CCN1,11.6%,10.6%,12.7%
Cc1cc(NCC(c2ccccc2)c2ccccc2)nc(NCc2ccc(C(F)(F)F)cc2)n1,5.66%,6.13%,3.66%
N#Cc1cccc(-c2cnc(N)c(-c3nc4cc(S(N)(=O)=O)ccc4[nH]3)c2)c1,1.03%,1.38%,2.21%
Oc1cc2ccccc2cc1CNC1CCCCC1,1.31%,1.41%,1.5%
CCCCNC[C@@H](O)[C@H](Cc1ccccc1)NC(=O)c1cc2c3c(c1)c(CC)cn3CCS(=O)(=O)N2C,2.53%,4.07%,2.04%
Cc1nc(N)nc(N)c1OCCCOc1cccc(Cl)c1Cl,65.6%,65.8%,56.7%
N=C(N)Nc1nc(-c2cccc(NC(=O)NCC(c3ccccc3)c3ccccc3)c2)cs1,0.2%,2.14%,0.5%
CCc1ccccc1N1CCN(CCCCNC(=O)c2ccc(NC(=O)c3ccc(Cl)cc3)cc2)CC1,2.51%,2.19%,0.44%
O=C(COc1ccc(Cl)c(Cl)c1)NCCCCCN1CCCN(C(=O)Nc2ccc(Cl)c(Cl)c2)CC1,4.35%,3.1%,2.27%
O=C(Nc1cccc(-c2ccc(-c3nc4cc(C(F)(F)F)ccc4[nH]3)s2)c1)c1cccnc1,4.93%,4.73%,4.16%
COc1cc2c(cc1OC)-c1cc(=Nc3c(C)cc(C)cc3C)n(C)c(=O)n1CC2,0.22%,2.72%,0.49%
O=C(Nc1ccccc1)N(Cc1ccc(-c2ccc(CNC3CCCC3)cc2)cc1)C1CCN(Cc2ccccc2)CC1,4.17%,3.43%,2.32%
COc1cc2c(cc1S(=O)(=O)c1ccc(NC(=O)c3ccc4ccccc4c3)cc1)CCN(C)CC2,1.64%,0.19%,-0.44%
CN(C)CCNC(=O)c1csc(Nc2ccc(Cl)c(Cl)c2)n1,0.89%,1.38%,2.28%
COc1ccc(CNc2nc(NCc3ccc(C(F)(F)F)cc3)c3cc(OC)c(OC)cc3n2)cc1OC,20.1%,19.9%,14.3%
N#Cc1ccc2c(c1)CCN(CCC1CCC(NC(=O)c3cc4cccc(Cl)c4[nH]3)CC1)CC2 (stereo not drawn),15.5%,11.7%,9.05%
Cc1cc(N[C@@H](Cc2ccccc2)C(=O)Nc2ccccc2)nc(NCCc2ccccc2)n1,3.8%,5.68%,0.11%
CC(=O)Oc1cc(C(=O)Nc2ccc(Cl)cc2)cc2ccccc12,7.81%,5.31%,5.8%
CCc1cn(CCc2ccccc2)c2ccc(C(=O)N[C@@H](Cc3ccccc3)[C@H](O)CNC(C)(C)CCCC(C)C)cc12,-1.76%,-1.07%,-2.99%
O=C(NCCN1Cc2ccccc2C1=O)c1ccc(Oc2ccc(C(=O)NCCN3Cc4ccccc4C3=O)cc2)cc1,-0.35%,0.02%,-0.4%
Cc1cccn2c(=O)c3cc(C(=O)NC(C)c4ccccc4)c(=N)n(CCN4CCOCC4)c3nc12 (stereo not drawn),3.65%,1.65%,-1.52%
NCCCN(Cc1ccc(Cl)c(Cl)c1)C(=O)Nc1ccc(Cl)c(Cl)c1,14.3%,9.33%,10.1%
O=[N+]([O-])c1ccccc1C=NN=c1c2c([nH]c3ccccc13)CCCC2,20.8%,17.5%,12%

SMILES,inhibition [1],inhibition [2],inhibition [3]
CC(=O)Nc1cccc(CNCc2ccc(-c3cnc(N4CCCC(c5ccccc5)C4)nc3)cc2)c1 (stereo not drawn),4.23%,2.57%,2.2%
CCCC(CNCc1ccccc1)CNc1cc(=O)c2ccccc2[nH]1 (stereo not drawn),-0.08%,-3.44%,-0.73%
Cc1nc(N)nc(N)c1CCCOc1cccc(Cl)c1,7.39%,7.51%,-0.98%
COc1ccc2nccc([C@@H](O)CN3CCC(NCc4cc5ccccc5nn4)CC3)c2c1,6.88%,7.17%,7.16%
COC(=O)c1cccc(NC(=O)NC2CCN(c3ccnc(Nc4ccc(OC)cc4)n3)C2)c1 (stereo not drawn),0.29%,0.86%,0.1%
CCN(CC)CCCCNc1cc(-c2[nH]c(C(C)(C)C)nc2-c2ccc3cc(OC)ccc3c2)ccn1,4.69%,4.79%,1.94%
COc1ccc(CC(Cc2ccc(OC)cc2)NCC(O)c2cccc(Cl)c2)cc1 (stereo not drawn),2.03%,0.72%,1.6%
NC(=O)c1cccc(Nc2nccc(Nc3ccc(Oc4cccc(Cl)c4)c(Cl)c3)n2)c1,10.6%,9.87%,7.71%
COc1cc(F)c2nccc([C@@H](O)CN3CCC(NCc4ccc5c(n4)NC(=O)CS5)CC3)c2c1,-0.92%,-1.04%,-1.38%
Cc1cc(NC(=O)c2ccc(-c3ccccc3)cc2)no1,4.35%,3.79%,4.2%
CCCCC1(c2ccc(F)cc2)NC(=O)N(CC(=O)c2cc(C)n(Cc3ccco3)c2C)C1=O (stereo not drawn),-0.18%,0.18%,-0.26%
Cn1cnc(CCNC(=O)c2ccc(-c3cccc(-c4nc5cc(F)ccc5[nH]4)c3)cc2)c1,2.97%,1.64%,0.52%
CCN(CC)CCCN(CCCN(CC)CC)c1cc(C)nc(Nc2ccc(Br)cc2)n1,0.34%,0.99%,-0.4%
COc1ccccc1-c1csc(C(=O)NC2CCCCN(Cc3ccc(C(C)(C)C)cc3)C2)c1 (stereo not drawn),2.42%,1.58%,2.61%
O=C(Nc1cccc(C(F)(F)F)c1)NC1CCN(c2ccnc3ccccc23)C1 (stereo not drawn),1.65%,-0.4%,6.33%
CCCC(C)NC(=O)c1cnn(-c2ccc(C(C)(C)C)cc2)c1OCc1ccc(Br)cc1 (stereo not drawn),4.76%,6.02%,5.11%
Cc1ccc(-c2nnc(Nc3ccc(CC(N)=O)cc3)c3ccccc23)cc1S(=O)(=O)NCC1CCCO1 (stereo not drawn),6.25%,7.99%,2.36%
Cc1nc(N)nc(N)c1-c1cc(Cl)c(Cl)c(Cl)c1,0.4%,0.89%,1.22%
CN(C)CCNC(=O)c1cccc(-c2cnc3ccc(NCc4ccc(Cl)c(Cl)c4)nn23)c1,8.3%,8.99%,7.6%
CCN(CC)CCOc1ccc(C(O)(C#CC(O)(c2ccc(C)cc2)c2ccc(OCCN(CC)CC)cc2)c2ccc(C)cc2)cc1 (stereo not drawn),7.79%,8.63%,1.02%
Cc1cccc2nc(-c3ccc(-c4cccc(NC(=O)CCc5c[nH]cn5)c4)cc3)[nH]c12,0.1%,1.46%,2.35%
O=C(Nc1cccc(CN2CCCN(Cc3ccc(F)cc3)CC2)c1)c1ccc(Cl)c(Cl)c1,4.82%,4.15%,0.56%
O=C(Nc1ccc(Cl)cc1F)NC1CCN(CCCCCNC(=O)C2CC2c2ccc(Cl)c(Cl)c2)CC1 (stereo not drawn),1.08%,0.8%,3.62%
COc1ccc(Cl)cc1N1CCN(CCCNC(=O)c2ccc(-c3nc4cc5ccccc5cc4[nH]3)c(F)c2)CC1,1.51%,3.41%,1.26%

SMILES,inhibition [1],inhibition [2],inhibition [3]
FC(F)(F)c1cc(Nc2ncnc3ccc(Br)cc23)ccc1OCc1ccccc1,6.39%,3.97%,3.84%
CCOc1cc(C(=O)Nc2cccnc2)cc(Br)c1OCCC(C)C,1.25%,-2.07%,-0.8%
CCN(c1ccc(F)cc1)S(=O)(=O)c1cc(Br)cc2c1N(C(=O)C1CC1)CC2,0.4%,1.32%,3.74%
Cc1cc(=NN=Cc2ccccc2Cl)c2cc(C(F)(F)F)ccc2[nH]1,-0.33%,-0.65%,1.27%
CCOC(=O)c1nc2ccc(SC3CCCCC3)cn2c1Br,1.75%,0.06%,5.65%
CC1(C)CCCC(=Cc2ccc(Br)cc2)C1(O)Cn1ccnc1 (stereo not drawn),27.9%,20.9%,13.5%
CC(=O)Nc1ccc(OCCN(Cc2ccccc2OC(F)(F)F)c2ccc(C(F)(F)F)c(C#N)c2)c(Cl)c1,2.43%,2.88%,4.14%
CCCCOc1cc2ncc(C(=O)OCC)c(O)c2cc1OCCCC,0.09%,0.46%,-3.15%
COc1c(C2CCN(CCCCNC(=O)c3ccc(-c4ccc(C#N)cc4)cc3)CC2)cc(Cl)c2c1CCCC2,1.68%,2.86%,0.77%
COCCn1c(-c2cccc(Cl)c2)nn(-c2ccc([N+](=O)[O-])cc2Cl)c1=S,4.03%,6.65%,7.62%
NC1=NC(c2ccccc2)N(c2ccccc2)C(N)=N1 (stereo not drawn),1.99%,-4.07%,-0.58%
CCc1ccc(C2CCN(CCCCNC(=O)c3ccc(NC(=O)c4ccc(Cl)cc4)cc3)CC2)c(OCCO)c1,3.01%,2.33%,1.61%
CCc1ccc(C2CCN(CCCCNC(=O)c3ccc(NC(=O)c4ccc(Cl)cc4)cc3)CC2)c(OC)c1,9.49%,2.21%,1.66%
Cc1nnsc1C(=O)Nc1cccc(-c2ccc(-c3nc4cccc(C)c4[nH]3)s2)c1,1.88%,1.77%,3.82%
Cc1cccc(CN2CCCC3(CCN(Cc4ccccc4O)C3)C2)c1 (stereo not drawn),2.62%,1.27%,-0.38%
Cc1noc(-c2ccccc2)c1NC(=O)NC1CCN(CCCCCNC(=O)/C=C/c2ccc(Cl)c(Cl)c2)CC1,4.35%,5.32%,3.4%
Cc1nn(-c2ccccc2)nc1C(=O)N(Cc1ccc(-c2ccc(CNCCc3ccc(S(C)(=O)=O)cc3)cn2)cc1)C(C)CN(C)C (stereo not drawn),0.95%,3.63%,3.9%
COc1ccc(CNc2nccc3ccc(-c4ccc5nccn5c4)cc23)cc1,1.79%,0.03%,-1.93%
COc1cc(C(=O)Nc2cccc(-c3nc4ccccc4[nH]3)c2)ccc1OC(C)=O,-0.73%,2.19%,0.31%
O=C(N[C@H]1CCN(CCc2ccc(O[C@H]3CCNC3)cc2)C1)c1ccc(Cl)c(Cl)c1,14.2%,10.1%,14.5%
COc1ccc2nccc([C@@H](O)CN3CCC(NCc4ccc5c(c4)NC(=O)C(C)(C)O5)CC3)c2c1,7.93%,8.24%,3.18%
COc1c(I)cc(Cc2cnc(N)nc2N)cc1I,6.68%,4.23%,2.6%
COc1ccc(-c2ccc(CNCc3ccc(F)cc3)cc2)cc1S(=O)(=O)NCCN1CCCC1,0.67%,1.06%,3.23%
